# Bioassay records from PubChem BioAssay.
# Most compounds without a hit are left out; they make up all but 11% or so of the library.
# USP30 block: inhibitors of human USP30 deubiquitinase; Ubiquitin carboxyl-terminal hydrolase 30 (Homo sapiens), Q70CQ3; purified USP30, Ub-rhodamine cleavage fluorescence; inhibition, % at 25 µM; 47,000 tested, 5.3% active
# USP17 inh: inhibitors of human USP17 deubiquitinase; Ubiquitin carboxyl-terminal hydrolase 17-like protein 5 (Homo sapiens), A8MUK1; purified USP17, Ub-rhodamine cleavage fluorescence, 3 h; inhibition, % at 50 µM; 47,000 tested, 6.5% active; AID 1645855, 2021
# Target sequence (A8MUK1 whole entry, looked up): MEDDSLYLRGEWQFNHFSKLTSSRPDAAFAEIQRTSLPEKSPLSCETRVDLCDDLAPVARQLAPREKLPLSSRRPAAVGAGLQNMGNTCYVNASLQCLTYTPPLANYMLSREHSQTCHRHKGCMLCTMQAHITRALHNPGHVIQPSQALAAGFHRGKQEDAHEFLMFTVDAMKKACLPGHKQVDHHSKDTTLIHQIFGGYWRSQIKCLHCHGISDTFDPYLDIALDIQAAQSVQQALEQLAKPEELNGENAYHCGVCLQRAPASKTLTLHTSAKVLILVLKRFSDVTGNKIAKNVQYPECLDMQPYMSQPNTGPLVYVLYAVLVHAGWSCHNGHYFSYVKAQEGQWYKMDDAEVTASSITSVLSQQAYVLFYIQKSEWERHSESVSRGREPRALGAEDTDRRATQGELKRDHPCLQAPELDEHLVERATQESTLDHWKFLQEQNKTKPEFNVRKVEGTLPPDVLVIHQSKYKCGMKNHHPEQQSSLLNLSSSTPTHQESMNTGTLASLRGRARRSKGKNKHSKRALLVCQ
# USP28 inh: inhibitors of human USP28 deubiquitinase; Ubiquitin carboxyl-terminal hydrolase 28 (Homo sapiens), Q96RU2; purified USP28, Ub-rhodamine cleavage fluorescence, 30 min; 47,000 tested, 3% active; inhibition, % at 25 µM
# A number is an active result; - = inactive; . = no result given. Rule as the data show it: active = inhibition above about 30%; inactive = the rest.
SMILES,USP30 block,USP17 inh,USP28 inh
O=C(c1[nH]nc2c1CCc1ccccc1-2)N1CCC(Cc2ccccc2)CC1,-,-,-
Cc1sc2nc(C)n(C3CCN(CC(=O)NCC4CC4)CC3)c(=O)c2c1C,-,-,-
Cc1cccc(NC(=O)CCc2nc(-c3cccnc3)no2)c1,-,-,-
Cn1c(N)c(C(=O)CSc2nnc(COc3ccc(Cl)cc3)n2Cc2ccccc2)c(=O)n(C)c1=O,-,-,-
CC1CCC(NC(=O)C2CCCN2S(=O)(=O)c2ccc3nc(-c4ccccc4)[nH]c3c2)CC1 (centres undefined),-,34,-
CSc1cccc(NC(=O)C2Cc3ccccc3CN2C(=O)c2ccco2)c1 (centres undefined),-,31,-
COC[C@H]1CCCN1C(=O)CC[C@H]1CNC(=O)[C@@H]2[C@@H](CCN2C2CCOCC2)N1C,-,-,31
O=C(CSc1nnc2n1CCCCC2)Nc1ccc2[nH]c(=O)[nH]c2c1,-,68,33
COc1cccc(NC(=O)c2ccc(F)cc2Cl)c1,-,-,54.3
CSc1nnnn1-c1ccc(C(=O)Nc2cccc(F)c2)cc1,-,-,-
CCNC(=O)c1nc2c(s1)CCCN2c1ncccn1,-,-,-
CCc1ccc(NC(=O)C(C)OC(=O)c2ccc(OC)c(S(=O)(=O)Nc3cc(Cl)c(OC)cc3OC)c2)cc1 (centres undefined),-,.,-
CCN(CC)C(=O)Cn1cc(S(=O)(=O)Cc2ccccc2Cl)c2ccccc21,-,38,-
COc1cccc(-c2nnc(NC(=O)CSc3ccc(F)cc3)o2)c1,-,-,-
COc1cc(C2CC(=O)Nc3n[nH]c(-c4ccccc4)c32)cc(OC)c1OC (centres undefined),-,-,-
CN1[C@@H](CCC(=O)N2CCN(c3ccccn3)CC2)CNC(=O)[C@@H]2[C@H]1CCN2Cc1ccc(CO)o1,-,-,-
COC(=O)C1C(c2ccc(Cl)cc2Cl)C2(C(=O)c3ccccc3C2=O)C2C=Cc3ccccc3N12 (centres undefined),-,-,-
Cc1sc(NC(=O)c2cccnc2)nc1-c1ccc2c(c1)NC(=O)CO2,-,-,-
CCOC(=O)C1=C(CN2CCN(c3ccc(F)cc3)CC2)NC(=O)NC1c1cccc(OC)c1OC (centres undefined),-,-,-
Cc1cc(-c2cnc(C)nc2-c2ccc(CNC(=O)Cc3sc(C)nc3C)cc2)on1,-,-,-
O=C1CCSc2ccc(S(=O)(=O)Nc3cccc4c3CCCC4)cc2N1,-,-,-
O=C(CN1C(=O)CCOc2ccccc21)N1CCN(c2cccc(C(F)(F)F)c2)CC1,-,-,-
O=C(Cc1ccccc1)N1CCC2(CC1)COCCN(c1ncccn1)C2,-,-,-
Cc1cccc(S(=O)(=O)N2CCc3nc4ccccc4n3CC2)c1,-,84,-
COc1ccccc1NC(=O)c1csc(-c2cn(C)c3ncccc23)n1,-,-,-
SMILES,USP30 block,USP17 inh,USP28 inh
CSc1nc2ncn(CC(=O)Nc3cccc(Cl)c3)c(=O)c2s1,-,60,-
O=S(=O)(c1cccc(F)c1)N1CCc2nc3ccccc3n2CC1,-,91,-
O=C(COC(=O)C1(c2cccc(F)c2)CCCC1)c1ccc2c(c1)OCCO2,-,-,-
O=C(Nc1cccc2cccnc12)c1nnn(-c2ccccc2)n1,-,44,-
O=C(Nc1nc2ccccc2s1)c1cc2ccc3cccnc3c2[nH]1,.,58,.
COc1ccc(-c2nnc(SCc3ccc(C#N)cc3)o2)cc1,46,-,-
CCC(=O)Nc1cccnc1-c1ccc(C(=O)Nc2ccc3c(c2)OCO3)cc1,-,.,40.0
Cc1cc(C)n(-c2ccc(C(=O)NCc3cn4cc(C(F)(F)F)cc(Cl)c4n3)cc2)n1,-,37,-
Cc1ccc(C2=NC3(CCN(C(=O)Cc4ccc(F)cc4)CC3)NC2=O)cc1,-,-,-
CCN(CC)c1ccc2nnc(CCC(=O)Nc3cc(C)ccn3)n2n1,-,-,-
O=C(NCc1cccnc1)c1nnn(-c2ccc(F)cc2)c1-c1ccncc1,-,-,-
CSc1nc(SCCc2ccccc2)c2c3c(sc2n1)COC(C)(C)C3,-,-,-
Cn1c(CCN2CCCCC2)nc2cc(NC(=O)c3ccc(Cl)cc3)ccc21,-,33,-
COc1cccc(C(=O)Nc2ccccc2-c2nc3ccc(C)cc3[nH]2)c1,-,-,-
O=C(Nc1ccc(F)cc1Cl)C1CCN(c2ccncc2)CC1,-,-,-
